Only some compounds are listed: those with a hit (about 4.1% of all), similar ones and a draw of the others.
CSC inhib: blocks cancer stem cells; inhibition, % at 7.5 µM; AID 2717; cancer stem cell-like cells viability, luminescence; 300,000 compounds, 1.1% hits; in the data active = inhibition above about 75%; inconclusive = no clear call, values can overlap the other calls; tested in HMLE shEcad cells
Beta cell apopt: beta cell apoptosis inhibition. AID 435005. protection from apoptosis, % (no concentration beside the values). 300,000 compounds, 0.8% hits. INS-1E cytokine-induced death, ATP luminescence, 48 h; percent of positive-control rescue, neutral wells zero;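 active = Every replicate reaches about 75%, or at least half do and their mean reaches it too, limit read from the data; inconclusive = At least half of replicates reach the limit but their mean does not; inactive = Under half of replicates reach the limit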;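 note: 0% = cytokine-treated negative control wells and 100% = positive control rescue; higher means more ATP so stronger rescue from cytokine killing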
A1 inh: inhibitors of the anti-apoptotic protein A1, read as caspase activation; MEF A1-2A-BIM cells, Caspase-Glo 3/7 luminescence, 3 h; percent of clofoctol response, vehicle zero; caspase activation, % (no concentration beside the values); 330,000 compounds, 0.066% hits; AID 2462;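 active = over half of replicate activation scores above 10%, or exactly half above 10 with the replicate mean above 10; inconclusive = replicate mean below 10 yet half the replicates above 10; inactive = over half of replicates below 10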
aSyn UTR inh: 5' untranslated region of α-synuclein, MLPCN primary screen; inhibition, % (tested at 7.5 µM); AID 1813; 300,000 compounds, 0.82% hits; alpha-synuclein 5'UTR reporter, inhibitor activity; in the data active = inhibition above about 60%; inconclusive = no clear call, values can overlap the other calls;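 note: H4 neuroglioblastoma cells stably carrying SNCA 5'UTR luciferase fusion; 0% = DMSO wells and 100% = positive control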
Mdm2-MdmX inh: inhibitors of human Mdm2/MdmX interaction | inhibition, % at 8 µM | O15151+Q00987 | AID 485346 | SaOS-2 split-luciferase Mdm2/MdmX complementation, luminescence | 330,000 compounds, 3% hits;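 active = inhibition of at least 50% at 8 µM in the primary screen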
Mdm2-MdmX conf: confirmation of human Mdm2/MdmX interaction inhibitors; shares compounds with Mdm2-MdmX inh; Mdm2-MdmX binding, luminescent assay; inhibition, % at 8 µM; 10,000 compounds, 55% hits; AID 489028; in the data active = inhibition above about 40%
Full FLuc ctr: full-length luciferase inhibition in Mdm2/MdmX counter-screen | shares compounds with Mdm2-MdmX inh | SaOS-2 full-length luciferase counterscreen, luminescence | inhibition, % at 8 µM | 6,200 compounds, 77% hits;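 active = mean inhibition at 8 µM reaching about 37%, which flags the compound as non-specific, limit read from the data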;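 note: p53-null SaOS-2 cells with luciferase driven by a doxycycline-inducible promoter; compound on cells about two nights before reading with doxycycline added after day one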
* hit, by the source's call; ? = inconclusive; · = no result given.

SMILES	CSC inhib	Beta cell apopt	A1 inh	aSyn UTR inh	Mdm2-MdmX inh	Mdm2-MdmX conf	Full FLuc ctr
COC(=O)c1sc(NC(=S)NNC(=O)c2c(Br)c(C)nn2C)c(C(=O)OC)c1C	-6	-1	0	-8	19	·	·
CCOC(=O)C1=C(COC(=O)Cc2ccc(Cl)cc2)NC(=O)NC1C (stereo not given)	·	-4	0	·	8	·	·
CCOC(=O)c1ccc(NC(=O)c2nc[nH]c2C(=O)N[C@@H](Cc2ccccc2)C(=O)OC(C)(C)C)cc1	2	18	-1	-10	62*	31	·
O=C(Nc1nc2cc3c(cc2s1)OCO3)C1=COCCO1	48	16	-8	95*	52*	28	·
COc1ccc(-c2oc(=O)c3cc(OC)c(OC)cc3c2/C=C/c2ccc([N+](=O)[O-])cc2)cc1	-12	10	0	·	-10	·	·
Fc1ccc2[nH]c3c(NCc4ccccc4)ncnc3c2c1	45	59	3	-19	46	·	·
CCCOc1ccc(Cc2c(O)nc(SC)[nH]c2=O)cc1	-8	-9	-1	-15	-14	·	·
CCOc1ccc(C(=O)N[C@H](C(=O)Nc2cccc(S(=O)(=O)N3CCCCC3)c2)C(C)C)cc1	7	3	0	76*	51*	32	·
O=C(CN1CSCC1=O)N1CCN(S(=O)(=O)c2ccc(Cl)cc2)CC1	-38	0	0	·	21	·	·
CC(N)C(=O)NC(C(=O)N1CCCC1C(=O)NC(c1ccccc1)c1ccccc1)C(C)C (stereo not given)	1	4	0	·	-10	·	·
CC(C)S(=O)(=O)c1cnc(-c2cccnc2)nc1N	-2	-3	0	8	6	·	·
CC1CCCN(CCCNC(=O)c2ccc3c(c2)N(Cc2ccccc2F)C(=O)c2ccccc2S3(=O)=O)C1 (stereo not given)	-1	0	1	-10	64*	34	51*
CCCn1nc(C(=O)Nc2ccc(N3CCOCC3)cc2)c2ccccc2c1=O	-5	-2	0	·	51*	10	·
CCOc1ccccc1N(C(=O)Nc1cccc(Cl)c1)C1=NC(C)CS1 (stereo not given)	0	-7	1	8	26	·	·
CC(=O)/C(C#N)=C1\NC(=O)C(Cc2ccccc2)S1 (stereo not given)	-12	-4	1	-20	46	·	·
O=C(CSc1nc2nn(-c3ccccc3)c(=O)c-2c2n1CCCCC2)Nc1ccc(OC(F)F)cc1	4	4	2	·	23	·	·
CC1CCc2c(sc3ncnc(SCC(=O)N(C)C4CCS(=O)(=O)C4)c23)C1 (stereo not given)	-7	-2	1	·	-2	·	·
CC(Oc1ccccc1Cl)C(=O)N(Cc1cccs1)C1CCS(=O)(=O)C1 (stereo not given)	·	-7	·	20	-28	·	·
COC(=O)C1=C(C)N(c2ccc(Cl)c(Cl)c2)C(=O)C1	24	-17	0	2	97*	30	·
O=C(Nc1ccc(NC(=O)c2ccco2)cc1)c1ccco1	-2	-15	1	-109	-17	·	·
Cc1nnsc1S(=O)c1ccc(Cl)c(Cl)c1 (stereo not given)	·	·	0	-89	30	·	·
CC(C)(C)n1nnnc1C(c1ccccn1)N(Cc1ccccc1)Cc1ccc(Cl)cc1 (stereo not given)	-17	·	1	27	60*	8	·
CN(C(=O)OC(C)(C)C)c1ccc(-c2nc3ccccc3s2)cc1	30	2	-11	104*	88*	90*	25
Nc1cc(C(F)(F)F)ccc1OCC1CCCO1 (stereo not given)	-1	-4	0	-91	1	·	·
COc1ccccc1CN1CC(C(=O)N2CCC(C(=O)c3ccccc3)CC2)CCC1=O (stereo not given)	21	4	0	-42	-28	·	·
SMILES	CSC inhib	Beta cell apopt	A1 inh	aSyn UTR inh	Mdm2-MdmX inh	Mdm2-MdmX conf	Full FLuc ctr
CCOc1ccc(C(=O)Nc2ccc(S(=O)(=O)N3C[C@@H]4C[C@@H](C3)c3cccc(=O)n3C4)cc2)cc1	-9	-4	0	·	24	·	·
CCCNC(=O)Cn1nc(C)n2c(cc3cc(F)ccc32)c1=O	-22	4	0	-12	-26	·	·
CN1CCN(CC(=O)N2N=C(c3cccs3)CC2c2ccco2)CC1 (stereo not given)	-1	0	-2	14	42	·	·
Cc1ccc(Cl)cc1N1CCN(C(=O)c2cn(C)c(=O)c3c2c2ccccc2n3C)CC1	88*	·	0	45	69*	63*	42*
CC(C)C(=O)Nc1ccc(NC(=O)c2ccc(COc3ccccc3)cc2)cc1	-4	3	0	-1	72*	23	90*
CC(C)(C)c1ccc(-c2cc(-c3ccccc3O)[nH]n2)cc1	43	12	-2	-33	58*	65*	139*
Nc1nonc1-n1nnc(C(=O)N/N=C/c2ccc(F)cc2)c1-c1ccc2c(c1)OCO2	6	0	-1	8	59*	-9	·
CC(Oc1cccc(Cl)c1)C(=O)Nc1nc(-c2ccccn2)cs1 (stereo not given)	71	·	0	64*	68*	77*	44*
Cc1ccc(NC(=O)Nc2cc(C(F)(F)F)c[nH]c2=O)cc1	10	-33	0	35	58*	45*	72*
O=C(c1cc(Cl)nc2ccccc12)N(Cc1nnc(-c2ccccc2Cl)o1)C1CC1	-3	6	1	-9	15	·	·
COc1ccc(/C=N/NC(=O)COc2ccccc2-c2ccccc2)cc1	-12	32	0	70*	56*	68*	90*
CC(=O)Nc1nc(C)c(-c2csc(Nc3cccc(C(C)=O)c3)n2)s1	-7	0	0	26	82*	46*	41*
COc1ccc(Nc2nc(Nc3ccc(OC)cc3OC)nc(N3CCN(C)CC3)n2)c(OC)c1	3	-7	0	-17	51*	21	·
O=C(CSc1ccc(-c2ccccn2)nn1)c1ccccc1	16	-1	-1	-97	13	·	·
O=S(=O)(Nc1nc2ccccc2nc1NCc1ccco1)c1ccc(Cl)cc1	·	4	-1	-10	24	·	·
COc1ccc(CCN=C(N)C(C)c2ccccc2)cc1OC (stereo not given)	-11	-1	0	18	15	·	·
O=C(CCN1C(=O)/C(=C\c2ccccc2Cl)SC1=S)N1CCN(c2ccccc2)CC1	21	-16	1	13	98*	80*	42*
O=[N+]([O-])c1ccccc1/C=C/C=N/Nc1nc(N2CCCCC2)nc(N2CCCCC2)n1	-15	2	0	-48	-19	·	·
Cc1ccc2sc(N(CCCN(C)C)C(=O)CCS(=O)(=O)c3ccccc3)nc2c1C	56	-3	0	44	60*	57*	30
O=C(N/N=C/c1sc(=O)n(Cc2ccc(Br)cc2)c1Cl)c1ccco1	-10	42	-1	-32	59*	3	·
COc1cc(/C=C2/SC(=NCc3ccccc3)N(Cc3ccccc3)C2=O)ccc1O	0	-5	0	22	44	·	·
C=CCN1C(=O)C(CC(=O)Nc2ccc(OCCC)cc2)N(CCCN2CCN(Cc3ccccc3)CC2)C1=S (stereo not given)	25	9	1	7	80*	38	75*
COc1ccc(Cl)c2sc(N(CCN(C)C)C(=O)CCS(=O)(=O)c3ccc(C)cc3)nc12	-5	·	0	-2	12	·	·
